According to PubChem BioAssay (NCI):
Compounds without any hit were thinned out: in the full panel of roughly 83,000, 20% have a hit.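 Cell lines were cultured in 96-well plates, exposed to a single compound concentration, and assessed for percent growth 48 hours later.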 Active and inactive are the calls of the source. The calls were made as follows: active = growth percent below 10; inactive = the rest.

Columns and labels:
Assay in all cases: NCI-60 one-dose screen, 48 h (100 = growth as untreated, 0 = no growth, -100 = all killed)
Conditions in all cases: 10 µM unless noted
[1] = tested on: HCT-15 colon
[2] = tested on: HT29 colon
[3] = tested on: SNB-75 CNS
[4] = tested on: SNB-19 CNS
[5] = tested on: U251 CNS
[6] = tested on: PC-3 prostate
[7] = tested on: SK-MEL-5 melanoma
[8] = tested on: UACC-62 melanoma
[9] = tested on: LOX IMVI melanoma
[10] = tested on: SK-MEL-28 melanoma

Measured: growth

CNC(=O)c1cc(Oc2ccc3c(c2)sc2nc(-c4ccc(OC)cc4)cn23)ccn1
inactive: [1] 52.7% | [2] 65.6% | [3] 76.8% | [4] 79.8% | [5] 81.8% | [6] 58.3% | [7] 20.3% | [8] 40.2% | [9] 82.1% | [10] 67.9%

O=C1/C=C/[C@@H](O)[C@@H]2C[C@@H](O)C[C@H]2/C=C/CCC[C@@H](O)CCO1
inactive: [1] 107% | [2] 91.6% | [3] 41.2% | [4] 104% | [5] 92.3% | [6] 90.6% | [7] 22.9% | [8] 110% | [9] 94.7% | [10] 28.7%

NS(=O)(=O)c1ccc(C(=O)NN2C(=O)c3c(Br)c(Br)c(Br)c(Br)c3C2=O)cc1
inactive: [1] 99.5% | [2] 109% | [3] 77.8% | [4] 101% | [5] 98% | [6] 100% | [7] 103% | [8] 99.5% | [9] 95.1% | [10] 109%

Cc1ccc(C=C2C(=O)NC(=O)NC2=O)cc1
inactive: [1] 104% | [2] 103% | [3] 92.5% | [4] 106% | [5] 99% | [6] 95.9% | [7] 100% | [8] 102% | [9] 98.6% | [10] 107%

O=C1/C(=C2\SC(=S)N(C3CC3)C2=O)SC(=S)N1C1CC1
inactive: [1] 101% | [2] 107% | [3] 81.9% | [4] 99.2% | [5] 99.6% | [6] 92% | [7] 97.4% | [8] 94.6% | [9] 88.8% | [10] 106%

O=S(=O)(NCCNc1nccc(-c2c(-c3ccc(F)c(O)c3)nc3sccn23)n1)c1ccc(F)cc1
active: [7] -41.5% | [8] 4.93%
inactive: [1] 29.9% | [2] 16.7% | [3] 64.1% | [4] 59.1% | [5] 45.5% | [6] 29.9% | [9] 16.6% | [10] 20.5%

CCS/C(Nc1ccccc1)=C(\C#N)C(=O)Nc1ccc(OC)cc1
active: [2] 6.46%
inactive: [1] 16.9% | [3] 18.2% | [4] 23.1% | [5] 16.6% | [6] 47.9% | [7] 17.8% | [8] 27.2% | [9] 36.6% | [10] 58.9%

N=c1c(S(=O)(=O)c2ccccc2)cc2c(=O)n3ccccc3nc2n1CC1CCCO1 (stereo not given)
inactive: [1] 119% | [2] 120% | [3] 73.9% | [4] 103% | [5] 108% | [6] 95.3% | [7] 99.7% | [8] 99.8% | [9] 98.7% | [10] 108%

CC(=O)OC[C@]12CC[C@@H]([C@@H](C)c3nnc(-c4ccncc4)o3)[C@@H]1[C@H]1CC[C@@H]3[C@@]4(C)CC[C@H](OC(C)=O)C(C)(C)[C@@H]4CC[C@@]3(C)[C@]1(C)CC2
inactive: [1] 77.5% | [2] 63.8% | [3] 103% | [4] 82.7% | [5] 64.1% | [6] 33.5% | [7] 74.3% | [8] 58.2% | [9] 77.2% | [10] 92.8%

C#CCn1cnc2cnc(Nc3cccc(NC(=O)C=C)c3)nc21
active: [6] 9.21% [6.25 µM]
inactive: [1] 91.7% [6.25 µM] | [2] 70.5% [6.25 µM] | [3] 86.2% [6.25 µM] | [4] 88.3% [6.25 µM] | [5] 75.5% [6.25 µM] | [7] 92.4% [6.25 µM] | [8] 62.5% [6.25 µM] | [9] 82.7% [6.25 µM] | [10] 82.2% [6.25 µM]

COC(=O)c1ccc(NC(=O)Nc2ccc(C(=O)OC)cc2)cc1
inactive: [1] 93% | [2] 82.4% | [3] 113% | [4] 97.2% | [5] 113% | [6] 82% | [7] 102% | [8] 82.3% | [9] 98.1% | [10] 102%

CCOC(=O)C(=Cc1ccc(-c2ccccc2)cc1)C(=O)OCC
inactive: [1] 13.3% | [3] 38% | [4] 54.9% | [5] 21.3% | [6] 31.8% | [7] 54.8% | [8] 35.4% | [10] 31.1%
active: [2] 4.16% | [9] -56.6%

COc1ccc(N2CCC(=S)NC2=S)cc1
inactive: [1] 101% | [2] 104% | [3] 71.6% | [4] 94.5% | [5] 101% | [6] 107% | [7] 98.2% | [8] 90.3% | [9] 95.3% | [10] 113%

Fc1ccc2[nH]cc(-c3nc(-c4c[nH]c5ccncc45)cs3)c2c1
active: [1] -50% | [2] -62.9% | [3] -31.6% | [4] -48.4% | [5] -81.8% | [6] 7.43% | [7] -94.6% | [8] -75.3% | [9] -92.3% | [10] -92.1%

CCN1C(=O)N(CC)C2C1NN=c1s/c(=C3\C(=O)N(CCC(C)C)c4ccccc43)c(=O)n12 (stereo not given)
inactive: [1] 14.6% | [3] 21.6% | [4] 23.3% | [6] 28.9% | [8] 18.5% | [9] 19.2% | [10] 59.9%
active: [2] 4.19% | [5] 8.16% | [7] 8.16%

COc1ccc(/C(C)=C(\c2ccc(Cl)cc2)c2ccc(OCCN3CCCCC3)cc2)cc1
inactive: [3] 89.1% | [4] 62.8% | [5] 36.4% | [6] 41% | [8] 33.4% | [10] 20.1%
active: [1] 9.98% | [2] -2.6% | [7] -39% | [9] 3.11%

CCN1CCN(CCNc2nccc(-c3c(-c4ccc(F)c(OC)c4)nc4sccn34)n2)S1(=O)=O
inactive: [1] 94.6% | [2] 73.1% | [3] 74% | [4] 93% | [5] 76.8% | [6] 74.1% | [7] 41.4% | [8] 15.5% | [9] 40.3% | [10] 27.2%

COCCn1cc(-c2csc(-c3c[nH]c4ccc(Br)cc34)n2)c2cccnc21
active: [9] -10.7%
inactive: [1] 13.1% | [2] 18.2% | [3] 39.7% | [4] 55.6% | [5] 36.5% | [6] 16% | [7] 19.9% | [8] 44.7% | [10] 52.3%

C=CC(=O)Nc1ccc(Oc2nccc(Nc3nnc(-c4ccc(C)cc4)s3)n2)cc1
inactive: [1] 71.5% | [2] 103% | [3] 61% | [4] 62.7% | [5] 83% | [6] 52.8% | [7] 46% | [8] 44% | [9] 60.2% | [10] 73.9%

COc1ccc(-c2nn(-c3ccccc3)cc2/C=C/C(=O)NNC(=O)Nc2ccc(C)cc2)cc1
inactive: [1] 97.1% | [2] 101% | [3] 96.5% | [4] 88.5% | [5] 94.3% | [6] 89.6% | [7] 96.5% | [8] 89.3% | [9] 97.6% | [10] 115%

N#Cc1c(-c2ccccc2)nc(SCC(O)CN2CCOCC2)nc1N1CCOCC1 (stereo not given)
active: [3] -4.63%
inactive: [1] 80.1% | [2] 68.5% | [4] 65.8% | [5] 81.4% | [6] 56.5% | [7] 66.6% | [8] 42.9% | [9] 78% | [10] 59.9%

O=C(NCc1cccc(CNC(=O)Nc2nc3ccccc3[nH]2)c1)Nc1nc2ccccc2[nH]1
inactive: [1] 69.5%
active: [2] -45.7% | [3] -42.2% | [4] 9.35% | [5] -77.9% | [6] -59.8% | [7] -46.5% | [8] -15.9% | [9] -20.4% | [10] -76.9%

S=C(c1ccc2c(c1)OCO2)N1CCN(c2cccc(Cl)c2)CC1
inactive: [1] 24.1% | [3] 12.5% | [4] 40.4% | [5] 28.5% | [6] 15.9% | [8] 25.4% | [9] 45.4% | [10] 53.5%
active: [2] 4.72% | [7] -10.8%

O=C(CSc1nnc(-c2cc(-c3ccccc3)nc3ccccc23)n1-c1ccccc1)Nc1ccc(C(=O)/C=C/c2ccc(Cl)cc2)cc1
inactive: [1] 73.5% | [2] 76.2% | [3] 97.3% | [4] 101% | [5] 93.9% | [6] 81% | [7] 91.4% | [8] 67.9% | [9] 94.3% | [10] 99.8%

Cc1cc2c(cc1C)N(C(=O)CCl)CC(=O)N2
active: [1] 7.57% | [2] -60% | [9] -9.81%
inactive: [3] 74.4% | [4] 88% | [5] 14.4% | [6] 71.2% | [7] 43.8% | [8] 70.7% | [10] 77.1%
